Among all 320,000 compounds or so, about 2,100 (0.66%) were called active. Another 53% or so got no clear call; they are omitted. The sample holds actives, similar compounds and a random draw of the others, so the mix is not that of the screen. Calls come from the whole dose curve; as a rule, active = well fitted inhibition curve with a large enough effect in the signal ratio, with a control signal flat (not every such curve was filed as active); inconclusive = small, poorly fitted or top-dose-only effect, or effect the other way, or a change in a side signal; inactive = flat fitted curve, though single readings scatter; the % refers to the signal ratio.
Potency is the fitted concentration of half-maximal effect.

A short description of this assay: qHTS Assay for Lipid Storage Modulators in Drosophila S3 Cells.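 For cell number change: cells counted by Cell Tracker Red CMTPX staining in the red channel.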 For lipid storage change, negative = inhibition: % is set by controls: 0 for no effect and ±100 for the full control effect. Conditions: BODIPY lipid droplet fluorescence, 18-24 h, cells fed with added oleic acid; cell number change: measured here: cell count max response; series mostly up to 46.1 µM; lipid storage change, negative = inhibition: at the top concentration. Summed up: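 Drosophila S3 cells got compounds at several concentrations plus oleic acid (400 uM solution). Laser-scanning cytometry with 488 nm excitation read lipid droplets at 500-530 nm and cells at 575-640 nm. Percent activity was relative to 20 uM Triacsin C.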
(qHTS replaces the single test concentration by a dilution series.)
As for `O=C(O)COc1ccc(/C=N/NC(=O)C(O)(c2ccccc2)c2ccccc2)cc1`, the “lipid storage change, negative = inhibition” value is 8.46% (inactive) and the cell number change came out at 7.99%.
Turning to `COc1ccccc1-c1nnc(SCC(=O)Nc2ccc(S(N)(=O)=O)cc2)n1N`, the “lipid storage change, negative = inhibition” value is -0.686% (inactive) and the cell number change amounted to 6.66%.
In the case of `Cc1cc(C(=O)CCl)c(C)n1CCc1ccc(F)cc1`, the “lipid storage change, negative = inhibition” value is -0.0782% (inactive) and the cell number change was determined as -8.52%.
Taken in the same sequence, the figures for `Cc1ccc(S(=O)(=O)CCC(=O)OCc2ccc(Cl)cc2)cc1` were 8.22% (inactive) and -1.83%.
For `CCC(=O)NC(=S)Nc1ccc(NC(=O)c2ccc([N+](=O)[O-])cc2Cl)cc1`, the “lipid storage change, negative = inhibition” value was -10.6% (inactive) and the cell number change was -6.05%.
Take `COc1ccc(-c2cn[nH]c2-c2ccc(OCC(=O)NN)cc2O)cc1OC`: the “lipid storage change, negative = inhibition” value was 4.99% (inactive) and the cell number change worked out at 12.9%.
Taken in the same sequence, the figures for `CCOC(=O)c1c(NC(=O)c2cccnc2)sc(C(C)=O)c1C` were 2.48% (inactive) and 5.18%.
Taken in the same sequence, the figures for `Cc1ccc(N2CCN(S(=O)(=O)N3CCCCCC3)CC2)cc1Cl` were 2.16% (inactive) and 8.56%.
`C[C@H](NC(=O)[C@H]1N2C(=O)c3ccccc3C2SC1(C)C)C(=O)N1CCCCC1` (some centres not stated): the Potency was 23.1 µM (active) and the cell number change was -4.2%.
As to `CCC(C)NC(=O)CSc1nc2ccccc2c(=O)n1CCCN1CCCCC1` (configuration not stated), the “lipid storage change, negative = inhibition” value was 24.2% (inactive) and the cell number change was -2.07%.
With `Cc1nn(CC(=O)Nc2ccc(S(=O)(=O)N(C)C)cc2)c(C)c1[N+](=O)[O-]`, the “lipid storage change, negative = inhibition” value was 11.6% (inactive) and the cell number change stood at 9.05%.
On to `Cc1ccn(CC(=O)N2CCCC(N3CCN(Cc4ccc5c(c4)OCO5)CC3)C2)n1` (configuration not stated), for which the “lipid storage change, negative = inhibition” value is 7.81% (inactive) and the cell number change came out at 8.09%.
As to `CCN(CC)S(=O)(=O)c1ccc(N2CCOCC2)c(NC(=O)CN2C(=O)NC(C)(c3ccccc3)C2=O)c1` (configuration not stated), the “lipid storage change, negative = inhibition” value is 12.6% (inactive).
With `COc1c(Br)cc2c(C)c(C(=O)O)oc2c1Br`, the “lipid storage change, negative = inhibition” value is -6.54% (inactive) and the cell number change amounted to 24.7%.
`COc1ccc(CNc2nnnn2C)c(OC)c1`: the Potency was 0.651 µM (active) and the cell number change was -2.1%.
As to `O=S(=O)(/N=C(\c1ccccc1F)N1CCCCC1)c1ccccc1`, the “lipid storage change, negative = inhibition” value is -4.68% (inactive) and the cell number change was -0.464%.
On to `O=C(Nc1ccc(F)cc1)c1csc(Cc2ccccc2)n1`, for which the “lipid storage change, negative = inhibition” value is 14.8% (inactive).
Take `COc1ccccc1N1CCN(C(=O)c2cc(C)oc2C)CC1`: the “lipid storage change, negative = inhibition” value is -0.501% (inactive) and the cell number change worked out at 9.51%.
For `CCCN(c1ccccc1C(=O)O)S(=O)(=O)c1ccc2c(c1)n(C)c(=O)n2C`, in that order: 7.64% (inactive) and 4.38%.
Regarding `COc1ccc(CCNC(=O)COc2ccc(S(=O)(=O)NC3CCCCC3)cc2Cl)cc1OC`, the Potency is 8.2 µM (active) and the cell number change is -27.7%.
As for `O=c1oc2ccccc2c(N2CCCCC2)c1CN1CCCC1`, the “lipid storage change, negative = inhibition” value was 6.55% (inactive) and the cell number change turned out to be 20.3%.
Regarding `O=C(CCOc1ccccc1)Nc1ccc(S(=O)(=O)N2CCCC2)cc1`, the “lipid storage change, negative = inhibition” value was -4.91% (inactive) and the cell number change is -12%.
For the compound `Nc1ccc(C(=O)OCCCc2nc3ccccc3[nH]2)cc1`, the “lipid storage change, negative = inhibition” value was 5.83% (inactive) and the cell number change is 0.404%.
As for `Cc1ccc(S(=O)(=O)c2cc3c(=O)n4cccc(C)c4nc3n(CC3CCCO3)c2=N)cc1C` (configuration not stated), the “lipid storage change, negative = inhibition” value was 13.5% (inactive) and the cell number change came to 7.15%.
Regarding `COC(=O)c1ccc(NC(=O)CSc2nc3[nH]ncc3c(=O)[nH]2)cc1`, the lipid storage change, negative = inhibition was -11.4% [at 0.0737 µM] (inactive).
For `O=C(CSc1nc2ccccc2o1)Nc1nncs1`, the Potency is 16.4 µM (active) and the cell number change was determined as 24.7%.
Turning to `COc1ccc(NS(=O)(=O)c2ccc(N)c(C(=O)O)c2)cc1`, the Potency was 20.6 µM (active) and the cell number change is 1.73%.
Take `Cc1ccc(NC(=O)Cc2nn(C)c(=O)c3ccccc23)cc1F`: the “lipid storage change, negative = inhibition” value was -0.0108% (inactive).
On to `COc1ccc(CC(=O)Nc2ccccc2C(=O)NCCc2ccccc2)cc1`, for which the call was inactive and the cell number change was 7.51%.
Consider `Cc1ccc[n+](CC(=O)c2ccc(Br)cc2)c1`, for which the Potency was 11.6 µM (active) and the cell number change is 14.7%.
For the compound `Cc1c(C(=O)NCCC2=CCCCC2)oc2ccc(S(=O)(=O)N3CCOCC3)cc12`, the “lipid storage change, negative = inhibition” value is 16.1% (inactive) and the cell number change was -13.3%.
As for `Cc1ccccc1/C=C/c1cc[n+](C)cc1`, the “lipid storage change, negative = inhibition” value is 5.44% (inactive).
As to `COc1ccccc1NC(=O)CCc1nnc2ccc(N3CCC4(CC3)OCCO4)nn12`, the Potency was 2.06 µM (active) and the cell number change was -20.4%.
On to `CCCN(CC1CC1)C(=O)COC(=O)c1[nH]c(C)c(C(=O)OCC)c1C`, for which the “lipid storage change, negative = inhibition” value was -1.78% (inactive) and the cell number change amounted to -17.3%.
In the case of `CCC(C)Sc1ccc([C@H]2N[C@@](Cc3ccccc3)(C(=O)OC)[C@H]3C(=O)N(C)C(=O)[C@@H]23)cc1` (some centres not stated), the result was inactive and the cell number change came out at 17.3%.
On to `Cc1cc(N2CCN(c3ccccc3)CC2)n2cc(-c3ccccc3)nc2n1`, for which the “lipid storage change, negative = inhibition” value was 0.159% (inactive) and the cell number change was determined as 0.751%.
For the compound `O=C(CSc1nccn1Cc1ccco1)Nc1ccccc1`, the “lipid storage change, negative = inhibition” value is -11.6% (inactive) and the cell number change was 2.09%.
For `CCOC(=O)C1CCN(C(=O)C(CCSC)NC(=O)COc2ccccc2)CC1` (configuration not stated), in that order: -10.9% (inactive) and 22.1%.
For `O=C(NCc1csc(-c2cccs2)n1)Nc1ccc(C(F)(F)F)cc1`, in that order: -3.23% (inactive) and -0.569%.
In the case of `COCCOc1ccc(C(F)(F)F)cc1NC(=O)COC(=O)c1c(C)noc1C`, the “lipid storage change, negative = inhibition” value is -14% (inactive) and the cell number change was found to be -13.3%.
Take `CCN(C(=O)CCN1C(=O)/C(=C/c2ccccc2)SC1=S)C1CCS(=O)(=O)C1` (configuration not stated): the Potency is 18.4 µM (active) and the cell number change turned out to be -2.83%.
As for `CCOC(=O)c1sc2ccc(S(=O)(=O)N3CCOCC3)cc2c1N`, the “lipid storage change, negative = inhibition” value is -16.1% (inactive) and the cell number change turned out to be -11.9%.
For `COc1ccc(CCc2cc(OC)cc(=O)o2)cc1`, in that order: 16.7% (inactive) and -1.16%.
Regarding `CN1[C@@H](CC(=O)c2ccccc2)CCC[C@H]1C[C@H](O)c1ccccc1`, the “lipid storage change, negative = inhibition” value was 4.29% (inactive) and the cell number change is 9.08%.
`COC(=O)c1ccc(COc2cc([N+](=O)[O-])cc3cccnc23)o1`: the “lipid storage change, negative = inhibition” value is -4.43% (inactive) and the cell number change amounted to 5.31%.
For the compound `N/C(=N\OC(=O)c1cccc2ccccc12)c1cccnc1`, the “lipid storage change, negative = inhibition” value was 21.2% (inactive) and the cell number change was 18.1%.

These data come from PubChem BioAssay AID2685 (National Center for Advancing Translational Sciences (NCATS), 2010).
